Experimental data from PubChem BioAssay (Tox21).
Records with an inconclusive call do not appear. Active and inactive are the calls of the source. Unless noted, calls follow the shape of the dose curve; as a rule, active = well fitted curve in the direction sought with a large enough effect in the repeat runs; inconclusive = weak or mixed curves; inactive = no such curve, though single readings can be large; an effect the other way counts as inactive or inconclusive.

Assays:
[1] = qHTS assay to identify small molecule agonists of the estrogen receptor beta (ER-beta) signaling pathway - cell viability counter screen (AID 1259380); also: nearly all actives have a fitted effect of over 30% in size
Method in brief: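 HEK293T ER-beta-UAS-bla; 2% CS-FBS; 6 hr pre-plate, 16 hr cpd at 37C/5% CO2; LiveBLAzer read first, then CellTiter-Glo 30 min RT, luminescence.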

[2] = qHTS assay to identify small molecule antagonists of the estrogen receptor beta (ER-beta) signaling pathway - cell viability counter screen (AID 1259382);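 also: HEK293T cells carrying ER-beta-UAS-bla reporter stimulated with estradiol; series mostly up to about 92 µM; nearly all actives have a fitted effect of over 55% in size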
Method in brief: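 Cells: ER-beta-UAS-bla HEK293T, 2,000/well, 2% CS-FBS, 6 hr settle. Cpd + E2 (1nM final), 16 hr, 37C/5% CO2. Bla FRET substrate 2 hr RT, then CellTiter-Glo 30 min RT, luminescence.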

[3] = molecular target: Estrogen receptor (Homo sapiens) (UniProt P03372); assay: qHTS assay to identify small molecule agonists of the estrogen receptor alpha (ER-alpha) signaling pathway in the presence of an antagonist (AID 1259383; calls by dose curve; also: top concentration of the series differs between compounds; nearly all actives have a fitted effect of over 15% in size)
Chain of Estrogen receptor (Homo sapiens) (P03372 whole entry, looked up): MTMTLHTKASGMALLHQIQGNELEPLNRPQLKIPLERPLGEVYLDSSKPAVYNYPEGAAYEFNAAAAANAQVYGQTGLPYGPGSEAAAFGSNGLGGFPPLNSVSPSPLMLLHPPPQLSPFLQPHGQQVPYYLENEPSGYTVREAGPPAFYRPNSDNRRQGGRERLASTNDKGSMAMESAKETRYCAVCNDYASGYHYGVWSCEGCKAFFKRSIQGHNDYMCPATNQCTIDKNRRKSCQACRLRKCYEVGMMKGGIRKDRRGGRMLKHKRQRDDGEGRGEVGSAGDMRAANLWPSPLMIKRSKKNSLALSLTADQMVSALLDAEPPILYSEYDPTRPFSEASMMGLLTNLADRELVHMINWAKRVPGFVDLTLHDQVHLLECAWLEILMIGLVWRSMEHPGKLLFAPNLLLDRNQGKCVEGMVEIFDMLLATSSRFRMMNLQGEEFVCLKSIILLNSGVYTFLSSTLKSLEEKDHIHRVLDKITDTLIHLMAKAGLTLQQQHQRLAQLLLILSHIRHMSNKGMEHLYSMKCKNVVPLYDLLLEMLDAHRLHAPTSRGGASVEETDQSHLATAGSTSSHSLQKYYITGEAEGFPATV
Method in brief: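 VM7Luc4E2, endog. ER-alpha + 4×ERE-luc; charcoal-stripped FBS, phenol red-free, 5 d; 24hr plating; +10.0nM ICI-182,780 (final); cpds 15 conc, 22hr, 37C/5% CO2; ONE-Glo luminescence.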

[4] = qHTS assay to identify small molecule agonists or antagonists of the thyroid stimulating hormone receptor (TSHR) signaling pathway - wild type cell line counter screen (AID 1259384; calls by dose curve)
Method in brief: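 Counter screen in untransfected Hek293: compounds (15-point titration, triplicate) plus phosphodiesterase inhibitor Ro20-1724 added after 18 h plating; 30 min RT. Intracellular cAMP via competitive d2/cryptate immunoassay, 1 h incubation.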

[5] = qHTS assay to identify small molecule agonists of the estrogen receptor alpha (ER-alpha) signaling pathway in the presence of an antagonist - cell viability counter screen (AID 1259386);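 also: series mostly up to about 92 µM; cells exposed to compounds for 22 h at 37 °C before the viability read; nearly all actives have a fitted effect of over 30% in size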
Method in brief: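 VM7Luc4E2, stripped-serum pre-culture 5 d; 24hr plating; +ICI-182,780 10.0nM final; cpds 15 conc, 22hr, 37C/5% CO2; CellTiter-Fluor added at 21hr, fluorescence 1hr later.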

[6] = molecular target: Progesterone receptor (Homo sapiens) (UniProt P06401); assay: qHTS assay to identify small molecule agonists of the progesterone receptor (PR) signaling pathway (AID 1346784; calls by dose curve; also: nearly all actives have a fitted effect of over 30% in size)
Chain of Progesterone receptor (Homo sapiens) (P06401 whole entry, looked up): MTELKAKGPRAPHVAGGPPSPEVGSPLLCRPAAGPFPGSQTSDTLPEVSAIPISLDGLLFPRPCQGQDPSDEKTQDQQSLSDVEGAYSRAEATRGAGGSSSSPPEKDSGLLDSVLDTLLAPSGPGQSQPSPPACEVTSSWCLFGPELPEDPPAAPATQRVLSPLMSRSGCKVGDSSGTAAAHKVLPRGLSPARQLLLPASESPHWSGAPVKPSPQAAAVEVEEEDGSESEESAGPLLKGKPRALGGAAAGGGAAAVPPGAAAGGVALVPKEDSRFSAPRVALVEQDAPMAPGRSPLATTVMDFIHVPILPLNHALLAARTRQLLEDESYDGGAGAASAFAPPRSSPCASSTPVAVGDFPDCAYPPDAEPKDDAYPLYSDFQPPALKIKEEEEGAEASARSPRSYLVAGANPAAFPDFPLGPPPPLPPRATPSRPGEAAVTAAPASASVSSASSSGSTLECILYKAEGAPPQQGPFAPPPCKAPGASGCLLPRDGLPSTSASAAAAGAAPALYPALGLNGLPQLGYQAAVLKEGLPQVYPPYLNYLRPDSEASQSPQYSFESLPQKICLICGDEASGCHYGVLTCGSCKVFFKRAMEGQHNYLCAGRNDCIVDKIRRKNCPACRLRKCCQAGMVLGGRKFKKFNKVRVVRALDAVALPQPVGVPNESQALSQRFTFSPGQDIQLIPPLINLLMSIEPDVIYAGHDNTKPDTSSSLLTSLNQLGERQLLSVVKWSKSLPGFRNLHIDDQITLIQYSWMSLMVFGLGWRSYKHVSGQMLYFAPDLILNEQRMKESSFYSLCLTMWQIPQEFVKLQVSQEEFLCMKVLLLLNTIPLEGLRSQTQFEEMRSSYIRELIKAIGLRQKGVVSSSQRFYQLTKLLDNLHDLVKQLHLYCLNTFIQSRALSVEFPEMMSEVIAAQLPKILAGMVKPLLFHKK
Method in brief: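 Beta-lactamase reporter read-out: after 16 hr compound treatment at 37C and a further 2 hr at room temperature with LiveBLAzer B/G FRET substrate, fluorescence was measured in PR-UAS-bla HEK 293T cells grown in 2% charcoal-stripped serum.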

[7] = molecular target: Progesterone receptor (Homo sapiens) (UniProt P06401); assay: qHTS assay to identify small molecule antagonists of the progesterone receptor (PR) signaling pathway (AID 1346795; active = well fitted inhibition curve with a large enough effect in the signal ratio in the repeat runs, not every such curve was filed as active; the % refers to the signal ratio)
Method in brief: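 Read-out is fluorescence from the LiveBLAzer B/G FRET substrate, cleaved by a UAS-controlled beta-lactamase in PR-UAS-bla HEK293T cells after 16 hr exposure to compound plus 1 nM promegestone (final), followed by 2 hr at room temperature.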

[8] = qHTS assay to identify small molecule antagonists of the progesterone receptor (PR) signaling pathway - cell viability counter screen (AID 1346798);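 also: HEK293T PR-UAS-bla cells stimulated with the agonist R5020; series mostly up to about 92 µM; nearly all actives have a fitted effect of over 50% in size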
Method in brief: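 HEK293T PR-UAS-bla, 2% charcoal-stripped FBS; 4 hr pre-plate; cpd + R5020, 16 h 37C; LiveBLAzer read first; then CellTiter-Glo 30 min RT, luminescence.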

[9] = qHTS assay to identify small molecule agonists of the progesterone receptor (PR) signaling pathway - cell viability counter screen (AID 1346799; calls by dose curve; also: nearly all actives have a fitted effect of over 45% in size)
Method in brief: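 Luminescence from CellTiter-Glo, added after the beta-lactamase FRET read in the same wells, gave cytotoxicity in PR-UAS-bla HEK293T cells treated with compounds for 16 hr at 37C.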

[10] = qHTS assay to identify small molecule antagonists of the TGF-beta/Smad signaling pathway - cell viability counter screen (AID 1346824); also: nearly all actives have a fitted effect of over 50% in size
Method in brief: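 Cytotoxicity counter-screen run in the same wells as the beta-lactamase Smad reporter read: CellTiter-Glo luminescence after 30 min at room temperature. HEK 293T SBE-bla cells had 5 hr compound exposure at 37 C with TGF-beta1 (0.25 ng/mL stock).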

[11] = qHTS assay to identify small molecule agonists of the TGF-beta/Smad signaling pathway - cell viability counter screen (AID 1346829); also: top concentration of the series differs between compounds; nearly all actives have a fitted effect of over 45% in size
Method in brief: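 Same-well cytotoxicity: CellTiter-Glo added after the 2 hr room-temperature beta-lactamase substrate step, luminescence measured 30 min later; cells had 5 hr of compound at 37 C.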

[12] = qHTS assay to identify small molecule agonists of the TGF-beta/Smad signaling pathway (AID 1346859; active = well fitted activation curve with a large enough effect in the signal ratio in the repeat runs, not every such curve was filed as active; the % refers to the signal ratio; also: series mostly up to about 77 µM)
Method in brief: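 SBE-bla HEK 293T, 4,000 cells/well, plated o/n; cpd in DMSO, 5 hr, 37 C/5% CO2; B/G FRET substrate 2 hr RT; ex 405, em 460/530 nm.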

[13] = molecular target: Thyrotropin-releasing hormone receptor (Homo sapiens) (UniProt P34981); assay: qHTS assay to identify small molecule antagonists of the thyrotropin-releasing hormone receptor (TRHR) signaling pathway (AID 1346877; active = well fitted inhibition curve with a large enough effect in the repeat runs, not every such curve was filed as active; also: series mostly up to about 51 µM)
Chain of Thyrotropin-releasing hormone receptor (Homo sapiens) (P34981 whole entry, looked up): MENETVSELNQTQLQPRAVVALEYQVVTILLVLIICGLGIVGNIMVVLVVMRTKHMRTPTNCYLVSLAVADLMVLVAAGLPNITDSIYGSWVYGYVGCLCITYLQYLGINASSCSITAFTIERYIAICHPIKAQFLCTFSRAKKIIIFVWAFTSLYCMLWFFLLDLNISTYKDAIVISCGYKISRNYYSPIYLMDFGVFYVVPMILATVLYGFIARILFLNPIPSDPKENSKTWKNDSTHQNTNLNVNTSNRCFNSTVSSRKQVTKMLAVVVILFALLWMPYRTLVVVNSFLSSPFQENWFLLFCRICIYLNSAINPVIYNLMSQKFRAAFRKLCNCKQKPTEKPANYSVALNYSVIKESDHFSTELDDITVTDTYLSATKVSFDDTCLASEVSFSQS
Method in brief: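 Intracellular calcium fluorescence, read kinetically every second over 3 min, reports TRH-evoked signalling in HEK293 cells carrying TRHR. Test compounds were added 5 min ahead of a 1 nM TRH challenge.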

[14] = molecular target: Thyrotropin-releasing hormone receptor (Homo sapiens) (UniProt P34981); assay: qHTS assay to identify small molecule agonists of the thyrotropin-releasing hormone receptor (TRHR) signaling pathway (AID 1346891; calls by dose curve; also: series mostly up to about 58 µM)
Method in brief: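 Intracellular calcium rise, read as fluorescence every second for 3 min, served as the agonist signal in dye-loaded HEK293 cells expressing TRHR; each compound ran at 15 concentrations in triplicate.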

[15] = Human pregnane X receptor (PXR) small molecule agonists, qHTS cell viability counter screen (AID 1346977); also: nearly all actives have a fitted effect of over 50% in size
Method in brief: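 PXR-Luc HepG2, 2,000 cells/well, 5% charcoal-stripped FBS; 5hr settle; cpd 24hr, 37C/5% CO2; CellTiter-Fluor at 23hr, read 1hr later (fluorescence).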

[16] = Caspase-3/7 induction in HepG2 cells by small molecules, qHTS assay (AID 1346978); also: nearly all actives have a fitted effect of over 15% in size
Method in brief: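 Caspase-3/7 induction was measured by Caspase-Glo 3/7 luminescence (30 min, room temperature) after a 17 hr compound exposure of wild-type HepG2 cells seeded at 2,000 per well and pre-incubated 5 hr.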

[17] = Caspase-3/7 induction in CHO-K1 cells by small molecules, qHTS cell viability counter screen (AID 1346979); also: nearly all actives have a fitted effect of over 35% in size
Method in brief: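 Cells (CHO-K1, wild type) are plated at 1,500 per well and incubated 5hr. Test compounds in DMSO are then pinned in, followed by 16hr at 37C and 5% CO2. Viability is read by CellTiter-Fluor fluorescence after 1hr.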

[18] = Caspase-3/7 induction in CHO-K1 cells by small molecules, qHTS assay (AID 1346980); also: nearly all actives have a fitted effect of over 15% in size
Method in brief: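 Luminescent Caspase-Glo 3/7 read (30min, room temperature) quantified apoptosis induction. Cells were wild-type CHO-K1, treated with compound for 17hr at 37 C and 5% CO2.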

[19] = Caspase-3/7 induction in HepG2 cells by small molecules, qHTS cell viability counter screen (AID 1346981); also: series mostly up to about 92 µM; nearly all actives have a fitted effect of over 30% in size
Method in brief: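 HepG2, WT, 2,000 cells/well; 5 hr pre-incubation 37 C/5% CO2; compound pin-transferred from DMSO; 16 hr exposure; CellTiter-Fluor, 1 hr; fluorescence read.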

Measured: Potency

Nc1ccc(-c2ccc(N)cc2)cc1
inactive: [1] | [2] | [3] | [4] | [5] | [6] | [7] | [8] | [9] | [10] | [11] | [12] | [13] | [14] | [15] | [16] | [17] | [18] | [19]

CC(Cl)(Cl)C(=O)O
inactive: [1] | [2] | [3] | [4] | [5] | [6] | [7] | [8] | [9] | [10] | [11] | [12] | [15] | [16] | [17] | [18] | [19]

COP(=O)(OC)OC=C(Cl)Cl
inactive: [1] | [2] | [3] | [5] | [6] | [7] | [8] | [9] | [10] | [11] | [12] | [13] | [14] | [15] | [16] | [17] | [18] | [19]

CCC[N+]1(C)CCCCC1
inactive: [1] | [2] | [4] | [5] | [6] | [7] | [8] | [9] | [10] | [11] | [12] | [15] | [16] | [17] | [18] | [19]
